Only some compounds are listed: those with a hit (about 6.7% of all), similar ones and a draw of the others.
BoNT F protease: BoNT/F light chain protease inhibitors, primary screen, biochemical, flow cytometry, MLPCN library; 360,000 compounds, 0.22% hits; Multiplex microsphere protease cleavage assay; inhibition, % at 10 µM; Botulinum neurotoxin type F light chain protease (Clostridium botulinum); in the data active = inhibition above about 35%, passing the limit was not always enough; inconclusive = no clear call, values can overlap the other calls; note: plate controls were buffer without enzyme for full effect and enzyme alone for no effect
Anthrax LF prot: Bacillus anthracis LF protease inhibitors, primary screen, biochemical, multiplex microsphere, MLPCN library; Lethal factor (Bacillus anthracis), P15917; multiplex microsphere protease cleavage assay; inhibition, % at 10 µM; 360,000 compounds, 0.12% hits; note: plate controls were buffer without enzyme for full effect and enzyme alone for no effect
BoNT A protease: BoNT/A light chain protease inhibitors, primary screen, biochemical, flow cytometry, MLPCN library; Botulinum neurotoxin type A light chain protease (Clostridium botulinum A str. ATCC 3502); multiplex microsphere protease substrate cleavage; inhibition, % at 10 µM; 360,000 compounds, 0.17% hits; AID 588499, 2011; note: plate controls were buffer without enzyme for full effect and enzyme alone for no effect
Autofluor counter: compound fluorescence in toxin protease inhibitor counterscreen. compound autofluorescence counterscreen, microsphere flow cytometry; hits give high values. fluorescence intensity (test concentration not listed). 360,000 compounds, 3.1% hits; in the data active = fluorescence intensity above about 16000; inconclusive = no clear call, values can overlap the other calls
GDH-TPI inh: GDH-TPI coupling enzyme inhibitors, primary screen, artefact control for M. tuberculosis FBA inhibitor project, biochemical, absorbance, full deck; GDH-TPI coupled enzyme counterscreen, NADH absorbance; inhibition, % at 4.8 µM; 360,000 compounds, 1.2% hits; AID 588335, 2011; in the data active = inhibition above about 30%;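 note: 0% = DMSO wells and 100% = wells lacking the enzyme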
FBA Mtb inh: Mtb FBA enzyme inhibitors, primary screen, biochemical, fluorescence, strain H37Rv | purified M. tuberculosis FBA, fluorescence read-out | inhibition, % at 1 µM | 360,000 compounds, 2.3% hits | AID 588726, 2011; in the data active = inhibition above about 27%;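 note: 0% = vehicle and 100% = reference inhibitor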
Target sequence (P9WQA3 whole entry, looked up): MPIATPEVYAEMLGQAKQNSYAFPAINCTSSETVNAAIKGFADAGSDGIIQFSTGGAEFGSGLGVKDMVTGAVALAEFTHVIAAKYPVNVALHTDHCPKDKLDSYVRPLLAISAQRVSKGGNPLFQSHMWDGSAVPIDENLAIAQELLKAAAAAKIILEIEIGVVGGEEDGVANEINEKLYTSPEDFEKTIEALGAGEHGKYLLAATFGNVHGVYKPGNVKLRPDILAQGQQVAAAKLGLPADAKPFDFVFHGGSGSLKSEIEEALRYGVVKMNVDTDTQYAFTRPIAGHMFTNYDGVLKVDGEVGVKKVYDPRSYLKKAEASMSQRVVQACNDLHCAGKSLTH
BoNTA LC inh 1: BoNT/A light chain protease inhibitors, confirmation, biochemical, flow cytometry, cherry pick 1; multiplex microsphere protease assay; AID 602139, 2011; 720 compounds, 3% hits; shares compounds with BoNT F protease; inhibition, % at 10 µM; in the data active = inhibition above about 32%
BoNT-F LC CP1: BoNT/F light chain protease inhibitors, confirmation, biochemical, flow cytometry, cherry pick 1; shares compounds with BoNT F protease; multiplex microsphere protease cleavage assay; inhibition, % at 10 µM; 720 tested, under 10 active; AID 602140, 2011; call rule not given here
LF protease CP1: Bacillus anthracis LF protease inhibitors, confirmation, biochemical, multiplex microsphere, cherry pick 1; shares compounds with BoNT F protease; multiplex microsphere protease cleavage assay; inhibition, % at 10 µM; 720 tested, under 10 active; call rule not given here
Numbers without * were called inactive. Cut-off read from the data, not from the text of the source, unless noted: active = inhibition above about 30%; inconclusive = no clear call, values can overlap the other calls; inactive = below that.

Results for CCOC(=O)CCCCC(=O)c1[nH]c(=O)[nH]c1CN1CCOCC1 ?
BoNT F protease: 58.8*; Anthrax LF prot: 4.1; BoNT A protease: 9.5; Autofluor counter: 5310; GDH-TPI inh: 7.5; FBA Mtb inh: 2.1; BoNTA LC inh 1: -1.0; BoNT-F LC CP1: -3.2; LF protease CP1: -0.6

What do the screens show for `CCOc1ccc(OCCOCCNCCOC)cc1`?
BoNT F protease: 41.3*; Anthrax LF prot: 1.0; BoNT A protease: 3.5; Autofluor counter: 2724; GDH-TPI inh: 1.5; FBA Mtb inh: 2.0; BoNTA LC inh 1: -0.2; BoNT-F LC CP1: 5.0; LF protease CP1: -2.1

What do the screens show for `Cc1ccc(NC(=O)c2ccc([N+](=O)[O-])cc2Cl)nc1`?
BoNT F protease: 3.0; Anthrax LF prot: 1.1; BoNT A protease: 0.1; Autofluor counter: 2072; GDH-TPI inh: 8.7; FBA Mtb inh: 1.8

What do the screens show for `Cc1ccc(-c2nnn(CC(=O)O)n2)cc1`?
BoNT F protease: 12.4; Anthrax LF prot: -0.8; BoNT A protease: 2.0; Autofluor counter: 3286; GDH-TPI inh: 2.3; FBA Mtb inh: 3.2

How did CCCCn1c(N)c(N(CC(C)C)C(=O)C2CCN(S(=O)(=O)c3ccc(F)cc3)CC2)c(=O)[nH]c1=O do in these assays?
BoNT F protease: 4.1; Anthrax LF prot: -0.4; BoNT A protease: -2.2; Autofluor counter: 5679; GDH-TPI inh: 3.0; FBA Mtb inh: 2.8

What do the screens show for `O=C(NCc1ccccc1)/C(=C/c1cccc([N+](=O)[O-])c1)NC(=O)c1ccco1`?
BoNT F protease: -14.7; Anthrax LF prot: -14.0; BoNT A protease: -3.1; Autofluor counter: 3001; GDH-TPI inh: -2.2; FBA Mtb inh: -3.3

What do the screens show for `CCSc1nnc(-c2sc3nnc(-c4ccccc4)c(-c4ccccc4)c3c2N)o1`?
BoNT F protease: 51.5*; Anthrax LF prot: 56.3*; BoNT A protease: 80.2*; Autofluor counter: 5874; GDH-TPI inh: 3.1; FBA Mtb inh: -2.3; BoNTA LC inh 1: 86.1*; BoNT-F LC CP1: 27.3; LF protease CP1: 40.3*

How did O=C(NC1CCCc2ccccc21)C1CCCC1 (stereo unspecified) do in these assays?
BoNT F protease: inconclusive; Anthrax LF prot: 32.6*; BoNT A protease: -8.0; Autofluor counter: 4522; GDH-TPI inh: -1.9; FBA Mtb inh: 1.2; BoNTA LC inh 1: 0.2; BoNT-F LC CP1: -1.6; LF protease CP1: -3.7

How did CC(C)OC(=O)C1CC=CCC1C(=O)Nc1ccc(Cl)cc1 (stereo unspecified) do in these assays?
BoNT F protease: -6.6; Anthrax LF prot: -13.6; BoNT A protease: 0.1; Autofluor counter: 4331; GDH-TPI inh: 3.4; FBA Mtb inh: 0.1

How did COc1cc(OC)cc(C(=O)NCC(=O)OCc2cc(=O)oc3cc(OC)ccc23)c1 do in these assays?
BoNT F protease: 0.0; Anthrax LF prot: -4.4; BoNT A protease: 0.1; Autofluor counter: 5896; GDH-TPI inh: 11.3; FBA Mtb inh: 14.9

How did COc1ccc(N(C(=O)c2snc(C(N)=O)c2N)C(C(=O)NCC2CCCO2)c2ccc3ncccc3c2)cc1OC (stereo unspecified) do in these assays?
BoNT F protease: 38.4*; Anthrax LF prot: 0.9; BoNT A protease: -1.9; Autofluor counter: 3435; GDH-TPI inh: 9.1; FBA Mtb inh: -0.4; BoNTA LC inh 1: 0.3; BoNT-F LC CP1: -6.9; LF protease CP1: 0.7

How did CCOC(=O)c1nnn(-c2nc(OC)nc(N3CCCC3)n2)c1-c1ccccc1 do in these assays?
BoNT F protease: 22.2; Anthrax LF prot: -0.8; BoNT A protease: -0.9; Autofluor counter: 3404; GDH-TPI inh: 0.0; FBA Mtb inh: 3.8

How did NS(=O)(=O)c1cccc(NC(=O)CC(NC(=O)c2ccccc2Cl)c2ccccc2)c1 (stereo unspecified) do in these assays?
BoNT F protease: 34.7*; Anthrax LF prot: 9.0; BoNT A protease: -1.5; Autofluor counter: 3427; GDH-TPI inh: 8.0; FBA Mtb inh: 0.0; BoNTA LC inh 1: 0.6; BoNT-F LC CP1: -4.2; LF protease CP1: -0.8

What do the screens show for `COc1ccc(OC)c(CN2CCN(C(=O)CCNC(=O)c3ccc(Br)cc3)CC2)c1`?
BoNT F protease: 1.1; Anthrax LF prot: -2.4; BoNT A protease: 33.7*; Autofluor counter: inconclusive; GDH-TPI inh: 11.7; FBA Mtb inh: 2.8; BoNTA LC inh 1: 0.2; BoNT-F LC CP1: 1.9; LF protease CP1: 0.5

Results for CCCn1c(O)c(N=NC(=O)CNC(=O)/C=C/c2ccc(OC)cc2)c2ccccc21 ?
BoNT F protease: 2.8; Anthrax LF prot: -3.4; BoNT A protease: 1.8; Autofluor counter: 4009; GDH-TPI inh: 15.6; FBA Mtb inh: -0.1

How did CC(C)N(C)Cc1cn(C)nc1-c1ccc(Oc2ccccc2)cc1 do in these assays?
BoNT F protease: 35.5*; Anthrax LF prot: 0.0; BoNT A protease: -2.3; Autofluor counter: 3249; GDH-TPI inh: -1.1; FBA Mtb inh: -7.2; BoNTA LC inh 1: -0.4; BoNT-F LC CP1: -6.5; LF protease CP1: 1.3

Results for Cn1nc([N+](=O)[O-])nc1Oc1ccccc1C(=O)N1CCOCC1 ?
BoNT F protease: 1.1; Anthrax LF prot: -1.6; BoNT A protease: 0.0; Autofluor counter: 4274; GDH-TPI inh: 0.6; FBA Mtb inh: -0.5

What do the screens show for `Cn1c(/C=C/c2cccc(Br)c2)nc2ccccc2c1=O`?
BoNT F protease: 11.4; Anthrax LF prot: 4.5; BoNT A protease: 1.9; Autofluor counter: 3613; GDH-TPI inh: 25.9; FBA Mtb inh: 7.6

Results for CC(C)N(C1=N/C(=C\c2ccco2)C(=O)N1c1ccccc1)C(C)C ?
BoNT F protease: -8.6; Anthrax LF prot: -10.1; BoNT A protease: 0.7; Autofluor counter: 2512; GDH-TPI inh: 7.1; FBA Mtb inh: -2.4

How did Cc1nn(Cc2ccccc2)c(C)c1NC(=O)c1cc2nc(-c3ccco3)cc(C(F)(F)F)n2n1 do in these assays?
GDH-TPI inh: 21.7; FBA Mtb inh: 3.0; BoNTA LC inh 1: -1.1; BoNT-F LC CP1: 0.6; LF protease CP1: 3.8
